Experimental data reported in the supplement of paper PMC12636033.
± gives the standard deviation of the averaged measurements. Over roughly 33,000 sequences, “E-score (rank enrichment, -0.5 to 0.5)” has its median near -0.0068; the highest 2% begin near 0.24. What follows is part of a selection rich in the highest values, with near analogues and random picks from the rest.

tested on: muMax20 (Max(13-93) K31hArg/K57hArg, M65Nle); assay: PBM 8-mer E-score (E-score (rank enrichment, -0.5 to 0.5)); higher = stronger preferential binding
Protocol: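 Protein binding microarray (universal PBM chip covering all 10-mers in fixed probe flanks) with chemically synthesized human Max(13-93) bHLH-LZ analogs (not full-length Max) bearing noncanonical residues (hArg, Tha, Aib, Nle at 65) and aromatic Cys staples. Read-out per 8-mer (and its reverse complement): E-score (rank-based enrichment, -0.5 to 0.5) and Z-score of median probe intensity.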

| Sequence | PBM 8-mer E-score |
| --- | --- |
| ATAATTTG | 0.167 ± 0.077 |
| AGACATAG | -0.014 ± 0.18 |
| CTTTTTTC | 0.127 ± 0.031 |
| AAAAGTAT | 0.249 ± 0.044 |
| ATGTGTGA | 0.192 ± 0.13 |
| GTACTTCA | 0.237 ± 0.13 |
| ATCGTAAT | 0.255 ± 0.0089 |
| CGCTGATA | -0.0375 ± 0.12 |
| CTCGACGA | -0.142 ± 0.024 |
| ATGCAACA | 0.211 ± 0.041 |
| GTACCACA | 0.115 ± 0.043 |
| TAATTTGA | 0.0569 ± 0.0096 |
| GTTAAGTA | 0.063 ± 0.021 |
| CTCTTGAC | -0.0583 ± 0.0029 |
| AACTGAAA | 0.146 ± 0.092 |
| TGCCTGAA | -0.00136 ± 0.071 |
| ACCATGTA | 0.0719 ± 0.046 |
| GTCGCGCA | -0.0658 ± 0.12 |
| ACGGGAGT | 0.0635 ± 0.097 |
| ACTGCATG | -0.0337 ± 0.13 |
| CAAAACGA | 0.0111 ± 0.00023 |
| CTGTTTGA | 0.143 ± 0.011 |
| TCAGTAAA | 0.013 ± 0.12 |
| ATCAATTA | 0.229 ± 0.068 |
| AACTGGGT | -0.078 ± 0.061 |

| Sequence | PBM 8-mer E-score |
| --- | --- |
| GCTTTTCA | 0.0793 ± 0.013 |
| CATATTTA | 0.288 ± 0.0037 |
| AATATTGT | 0.256 ± 0.006 |
| ACCACCCC | -0.0712 ± 0.063 |
| TAACGGGA | -0.0715 ± 0.059 |
| CATTAACA | 0.22 ± 0.1 |
| GATTAAAC | 0.134 ± 0.071 |
| AGGTTTCA | -0.031 ± 0.018 |
| AGTATTTA | 0.222 ± 0.019 |
| AATCTATA | 0.143 ± 0.05 |
| AAAAAATA | 0.271 ± 0.019 |
| CGTCTAGC | -0.0301 ± 0.083 |
| ACGTGGCG | 0.165 ± 0.085 |
| GCGATTAA | 0.14 ± 0.13 |
| CTCATGTA | 0.0357 ± 0.054 |
| TATGCCCA | -0.151 ± 0.043 |
| AAACATAA | 0.246 ± 0.1 |
| AATATTAG | 0.175 ± 0.04 |
| AACCCGGA | -0.327 ± 0.033 |
| AATTAGTC | 0.0746 ± 0.11 |
| AAGCGGCG | -0.253 ± 0.0057 |
| GATTAGAA | 0.0438 ± 0.032 |
| CTATAACA | 0.157 ± 0.085 |
| ACATGCAA | 0.16 ± 0.046 |
| ACATGGTG | 0.241 ± 0.053 |

| Sequence | PBM 8-mer E-score |
| --- | --- |
| TAGTTATA | 0.288 ± 0.068 |
| ATCCGCGC | -0.227 ± 0.043 |
| AATATTCC | 0.149 ± 0.012 |
| TGCAAGCA | -0.0637 ± 0.018 |
| ATGCGCAT | 0.295 ± 0.03 |
| ATAGCGTA | -0.019 ± 0.055 |
| TAATTGTA | 0.146 ± 0.091 |
| ACATATAC | 0.159 ± 0.052 |
| CATGTGAG | 0.216 ± 0.059 |
| AACCTGAA | 0.0509 ± 0.081 |
| GGGCGGGA | 0.256 ± 0.051 |
| GCCCTCGA | -0.118 ± 0.0058 |
| CATGGTCA | 0.304 ± 0.047 |
| ACATTGTG | 0.144 ± 0.17 |
| GCACGTAC | -0.051 ± 0.064 |
| AAACTTGC | 0.203 ± 0.058 |
| AGTTCACG | -0.107 ± 0.064 |
| ATCTTGAA | 0.0915 ± 0.096 |
| CAAACCCA | 0.212 ± 0.0064 |
| AAGGATAA | 0.149 ± 0.041 |
| ATAAAGCG | 0.0396 ± 0.047 |
| GTGTATTA | 0.277 ± 0.0053 |
| GCGTGATA | 0.174 ± 0.032 |
